# In PubChem BioAssay AID1376 (SRMLSC, 2008):
# Out of some 220,000 compounds screened, about 530 (0.24%) were called active. The sample holds actives, similar compounds and a random draw of the others, so the mix is not that of the screen. Cut-off read from the data, not from the text of the source: active = inhibition above about 13%; inconclusive = no clear call, values can overlap the other calls; inactive = below that. Entries with a potency or affinity are not part of this list.
# Target: Bifunctional protein GlmU (Mycobacterium tuberculosis (strain ATCC 25618 / H37Rv)) (UniProt P9WMN3)
# Sequence (P9WMN3 whole entry, looked up): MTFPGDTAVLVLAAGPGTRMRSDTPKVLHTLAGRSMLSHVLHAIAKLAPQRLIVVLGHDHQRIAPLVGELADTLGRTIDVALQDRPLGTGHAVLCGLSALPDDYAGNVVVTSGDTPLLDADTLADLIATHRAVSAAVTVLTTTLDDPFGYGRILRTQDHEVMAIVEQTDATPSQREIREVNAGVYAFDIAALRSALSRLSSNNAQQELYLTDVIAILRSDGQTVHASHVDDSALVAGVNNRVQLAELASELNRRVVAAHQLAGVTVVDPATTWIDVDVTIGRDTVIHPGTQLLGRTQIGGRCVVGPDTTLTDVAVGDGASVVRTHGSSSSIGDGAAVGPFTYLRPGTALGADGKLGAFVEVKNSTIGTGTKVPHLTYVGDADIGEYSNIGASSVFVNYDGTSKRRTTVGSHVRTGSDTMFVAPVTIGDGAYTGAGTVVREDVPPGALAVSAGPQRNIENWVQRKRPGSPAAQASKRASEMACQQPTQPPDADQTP
# Assay: inhibition of mycobacterial GlmU enzyme – biochemical, glucosamine-1-phosphate acetyltransferase (AID 1376);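 note: 0% = complete reaction with vehicle and 100% = reaction without substrate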
# Conditions: M. tuberculosis GlmU acetyltransferase enzyme assay; active compounds read high;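 tested at 30 µM in the primary screen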
row,Compound,inhibition
1,Cc1onc(-c2ccccc2Cl)c1C(=O)N1CCN=C1SCc1cccnc1,27.2% (active)
2,Cn1cnnc1SCc1cccc(Br)c1,2.34% (inactive)
3,COc1ccc(C2CC(c3ccc(F)cc3)Nc3nc(N)nn32)cc1 (configuration not stated),20% (active)
4,COc1cc(NC(=O)Nc2ccc(Cl)c(Cl)c2)c(C(=O)O)cc1OC,0.76% (inactive)
5,COc1ccc(/C=C2\SC(=S)N(C(Cc3ccccc3)C(=O)O)C2=O)cc1 (configuration not stated),1.51% (inactive)
6,O=C1c2ccccc2S(=O)(=O)c2cc(C(=O)N3CCN(c4ccccc4)CC3)ccc21,-0.95% (inactive)
7,COCCCNc1ncnc2nc[nH]c12,-2.31% (inactive)
8,C[C@@H]1Cc2c(O)c(O)cc(O)c2C(=O)O1,-2.99% (inactive)
9,O=C(c1coc(=O)c(Br)c1)N1CCCc2ccccc21,-0.3% (inactive)
10,CCN(c1ccccc1)S(=O)(=O)c1ccc(OC)c(NC(=O)CN(C)C)c1,-3.46% (inactive)
11,Fc1ccc(OCc2nn3cnnc3s2)cc1,18.4% (active)
12,C=CCn1c(COc2ccccc2)nnc1SCC(=O)Nc1ccc(S(N)(=O)=O)cc1,0.44% (inactive)
13,Cc1cccc(CSc2nc3c(cc2C#N)CN(C)CC3)c1,-4.03% (inactive)
14,CCO/C(C)=C1/SC(=S)NC1=O,-6.59% (inactive)
15,Cc1ccc2nc(-c3ccc(NC(=O)CSCC(=O)O)cc3)sc2c1,4.5% (inactive)
16,O=C(Nc1ccc2nc(-c3ccco3)c(-c3ccco3)nc2c1)N1CCN(c2ccccn2)CC1,12.6% (inactive)
17,O=C(O)c1c2c(nc3ccccc13)/C(=C/c1ccc(O)cc1)CCC2,-1.41% (inactive)
18,NS(=O)(=O)c1cccc(NC(=O)CSc2nc3ccccc3[nH]2)c1,4.49% (inactive)
19,O=C(Nc1cc2c(ccc3ccccc32)oc1=O)C1CCCCC1,0.95% (inactive)
20,COc1ccc(N2CCN(C(CNC(=O)C(=O)NCCCn3ccnc3)c3cccnc3)CC2)cc1 (configuration not stated),4.95% (inactive)
21,COc1cccc(C2/C(=C(\O)c3ccc4c(c3)OCO4)C(=O)C(=O)N2CCN(C)C)c1OC (configuration not stated),1.43% (inactive)
22,Oc1ccccc1/C=N/NC1=NCCCCC1,-2.12% (inactive)
23,CCN(c1ccc(NS(=O)(=O)c2cc(Cl)ccc2Cl)cc1)C(C)C,-7.63% (inactive)
24,COc1ccccc1NC1=C(Cl)C(=O)N(c2ccccc2)C1=O,1.83% (inactive)
25,Cc1nn(Cc2ccc(Cl)cc2)c(=O)n1N(C)c1ncc(C(F)(F)F)cc1Cl,-1.59% (inactive)
26,O=C(O)c1cc(-c2ccc(/C=C3/SC(=S)N(Cc4ccccc4)C3=O)o2)ccc1Cl,17% (inactive)
27,Cn1c(SCc2ccccn2)nnc1-c1cnccn1,13.4% (active)
